# Measured values published in PubChem BioAssay (Tox21).
# Results filed as inconclusive are left out. Activity calls are given as the source filed them. The call rests on the fitted dose curve; in most records, active means well fitted cell-killing curve with a large enough effect in the repeat runs; inconclusive means weak or mixed curves, or effect the other way; inactive means no such curve, though single readings can be large or run the other way.
# Assay: qHTS assay to identify small molecule antagonists of the retinoid-related orphan receptor gamma (ROR-gamma) signaling pathway - cell viability counter screen (AID 1159520); further: nearly all actives have a fitted effect of over 50% in size
# Conditions: Tet-on RORgamma CHO cells viability, ATP luminescence, 16 h; series mostly up to 92.4 µM
# Text: U.S. Tox21 Program National Center for Advancing Translational Sciences [NCATS] NIH Chemical Genomics Center [NCGC] U.S. Environmental Protection Agency [EPA] National Institutes of Environmental Health Sciences [NIEHS] National Toxicology Program [NTP] U.S. Food and Drug Administration [FDA] Tox21 Assay Overview: Nuclear steroid hormone receptors are involved in many biological processes including inflammatory responses, cell proliferation, and apoptosis. Environmental factors or compounds disrupting these nuclear receptor pathways and gene expression may promote susceptibility to immunotoxicants and autoimmune diseases. One important group of these expression factors are the retinoid-related orphan receptors. To assess compounds that may interfere with the retinoid-related orphan receptor gamma (ROR-gamma) transcription factor, a cell-based luciferase assay was used. The CHO cell-based assay utilizes a TET-inducible ROR expression factor and ROR response element-LUC reporter gene. Reporter gene activity was induced using Doxycycline Hyclate and measured after 16 hr incubation. Tet-on ROR gamma CHO cells were used to screen against the Tox21 10K compound library for cytotoxicity by measuring the viability of the cells based on the quantitation of the ATP.
# Tox21 Assay Protocol Summary: Tet-on ROR gamma CHO cells were dispensed at 1,000 cells in 4 uL of culture medium per well into white wall/solid bottom 1536-well plates using a Multidrop Combi (Thermo Scientific, Waltham, MA) dispenser. Following incubation at 37 C and 5% CO2 for 4 hr, 23 nL of compounds dissolved in DMSO, positive controls or DMSO only were transferred by a Pintool station (Kalypsys, San Diego, CA) and after 2 hr incubation at 37 C, one ul of 1 uM (final concentration) of Doxycycline Hyclate was added to all the wells by using a Flying Reagent Dispenser (FRD) (Aurora Discovery, San Diego, CA). After 16 hr incubation at 37 C and 5% CO2, 5 uL of CellTiter-Glo reagent (Promega Corporation, Madison, WI) was added to each assay plate using FRD. After 30 min incubation at room temperature, luminescence was quantified on a ViewLux plate reader (Perkin Elmer, Waltham, MA).
row,Structure (SMILES),outcome
1,CC(C)CCCC(C)N (stereo not given),inactive
2,C[N+](C)(C)CCCCCC[N+](C)(C)C,inactive
3,CCO/C([O-])=N/c1c[n+](N2CCOCC2)no1,inactive
4,C[C@H](NC(CCc1ccccc1)C(=O)O)C(=O)N1CCC[C@H]1C(=O)O (stereo not given in full),inactive
5,C=CCCCCCCCCC=O,inactive
6,CCCCOCCOCCOCc1cc2c(cc1CCC)OCO2,inactive
7,Cc1cc(O)cc2c1O[C@](C)(CCC[C@H](C)CCC[C@H](C)CCCC(C)C)CC2,inactive
8,OC1CCCCC1c1ccccc1 (stereo not given),inactive
9,CC[N+](C)(C)c1cccc(O)c1,inactive
10,COc1ccc2c(c1)CCCC2=O,inactive
11,COc1c(N2C[C@@H]3CCCN[C@@H]3C2)c(F)cc2c(=O)c(C(=O)O)cn(C3CC3)c12,inactive
12,Cc1sccc1Br,inactive
13,FC1(F)C(F)(F)C(F)(F)C2(F)C(F)(F)C(F)(F)C(F)(F)C(F)(F)C2(F)C1(F)F (stereo not given),inactive
14,CCn1ccnc1CC1COc2ccccc2O1 (stereo not given),inactive
15,Cn1cc(S(C)=O)c(=O)c2ccc(F)cc21 (stereo not given),inactive
16,CC(C)NC(=O)NC(C)C,inactive
17,N=c1nc(N2CCCCC2)cc(N)n1O,inactive
18,CCCCCCOC(=O)CCCCC(=O)OCCCCCC,inactive
19,CCN(Cc1ccncc1)C(=O)C(CO)c1ccccc1 (stereo not given),inactive
20,Nc1ccccc1S(=O)(=O)O,inactive

row,Structure (SMILES),outcome
1,CCn1nc(C(=O)O)c(=O)c2cc3c(cc21)OCO3,inactive
2,ClC(Cl)(Br)Br,inactive
3,c1ccc([C@H]2CN3CCSC3=N2)cc1,inactive
4,CC(=O)c1ccccc1O,inactive
5,NC(=O)COCCN1CCN(C(c2ccccc2)c2ccc(Cl)cc2)CC1 (stereo not given),inactive
6,CCOC(=O)C(=O)OCC,inactive
7,CC(=O)CC(C)(C)C1CCCCC1,inactive
8,CC(=O)OCC(=O)[C@@]1(O)CCC2C3CCC4=CC(=O)CC[C@]4(C)C3[C@@H](O)C[C@@]21C (stereo not given in full),inactive
9,CS(=O)(=O)O,inactive
10,COc1nc(N)nc2c1ncn2[C@@H]1O[C@H](CO)[C@@H](O)[C@@H]1O,inactive
11,CCN1CCC[C@H]1CNC(=O)c1c(O)c(Cl)cc(Cl)c1OC,inactive
12,CO[C@]12C[C@@H](COC(=O)c3cncc(Br)c3)CN(C)[C@@H]1Cc1cn(C)c3cccc2c13,inactive
13,CC(=O)OC/C=C(\C)CC/C=C(\C)CCC=C(C)C,inactive
14,COC(=O)CCSCCC(=O)OC,inactive
15,Cc1c(NC(C)C)c(=O)n(-c2ccccc2)n1C,inactive
16,COC(=O)c1ccc(C)cc1C1=NC(C)(C(C)C)C(=O)N1 (stereo not given),inactive
17,CCS(=O)(=O)c1ccc(OC)c(C(=O)OC)c1,inactive
18,CCCCC(CC)COC(=O)c1ccccc1O (stereo not given),inactive
19,CCSC(=O)N(CC(C)C)CC(C)C,inactive
20,CC(C)(CC(=O)O)C(=O)O,inactive
